Source: PubChem
Only some compounds are listed: those with a hit (about 4% of all), similar ones and a draw of the others.
RecA intein inh: Mtb RecA intein splicing inhibition | P9WHJ3 | cell-free RecA intein splicing, fluorescence | inhibition, % (no concentration beside the values) | actives 0.75% (n = 290,000) | AID 2221; in the data active = inhibition above about 30%; inconclusive = no clear call, values can overlap the other calls;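 also: 0% = vehicle wells and 100% = reference inhibitor control wells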
FBA Mtb inh: inhibits M. tuberculosis FBA enzyme | P9WQA3 | purified M. tuberculosis FBA, fluorescence read-out | inhibition, % at 1 µM | actives 2.3% (n = 360,000) | AID 588726;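 also: 0% = vehicle and 100% = reference inhibitor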
GDH-TPI counter-1: GDH-TPI coupled enzyme inhibition counter-screen. inhibition, % at 4.8 µM. AID 588335. GDH-TPI coupled enzyme counterscreen, NADH absorbance. actives 1.2% (n = 360,000); in the data active = inhibition above about 30%;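 also: 0% = DMSO wells and 100% = wells lacking the enzyme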
Mtb UGM inh: inhibitors of M. tuberculosis UDP-galactopyranose mutase; P9WIQ1; purified UGM, fluorescence polarization probe displacement; inhibition, % at 10 µM; actives 0.06% (n = 320,000); in the data active = inhibition above about 10%, passing the limit was not always enough; inconclusive = no clear call, values can overlap the other calls
Rv3671c inh: inhibits the M. tuberculosis serine protease Rv3671c; P9WHR9; inhibition, % at 5.96 µM; actives 0.048% (n = 320,000); AID 2606; in the data active = inhibition above about 38%;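 also: extracellular domain of Rv3671c used as enzyme; 0% = enzyme with DMSO and 100% = no enzyme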
Target sequence (P9WHR9 whole entry, looked up, the tested form may be a part): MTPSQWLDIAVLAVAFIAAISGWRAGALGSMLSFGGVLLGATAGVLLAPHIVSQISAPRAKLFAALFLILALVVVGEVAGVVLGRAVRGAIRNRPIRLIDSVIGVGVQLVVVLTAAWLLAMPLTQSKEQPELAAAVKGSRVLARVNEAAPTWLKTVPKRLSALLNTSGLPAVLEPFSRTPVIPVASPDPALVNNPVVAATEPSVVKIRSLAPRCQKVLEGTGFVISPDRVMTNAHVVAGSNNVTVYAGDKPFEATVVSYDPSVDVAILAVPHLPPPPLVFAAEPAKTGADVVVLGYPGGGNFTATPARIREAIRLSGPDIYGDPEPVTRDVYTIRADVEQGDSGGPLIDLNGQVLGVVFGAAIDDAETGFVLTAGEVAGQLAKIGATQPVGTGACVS
Mtb betalactam: beta-lactam sensitization of Mtb H37Rv; M. tuberculosis H37Rv growth with meropenem, percent inhibition; inhibition, % at 25 µM; actives 0.27% (n = 330,000); call rule not given here;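 also: growth measured after seven days incubation then overnight dye step; 0% = bacteria only wells and 100% = bacteria with antibiotic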
Mtb FBA confirm: Mtb FBA inhibition, confirmed. shares compounds with FBA Mtb inh. purified M. tuberculosis FBA, fluorescence read-out. inhibition, % at 1 µM. actives 78% (n = 5,600);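 also: 0% = vehicle wells and 100% = reference inhibitor wells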
GDH-TPI counter-2: GDH-TPI inhibition counter-screen for FBA inhibitors; shares compounds with FBA Mtb inh; GDH-TPI coupled enzyme counterscreen, fluorescence; inhibition, % at 1 µM; actives 81% (n = 5,600); AID 652141; in the data active = inhibition above about 10%
GDH-TPI DR: counter-screen for M. tuberculosis FBA inhibitors: GDH-TPI dose response | shares compounds with FBA Mtb inh | GDH-TPI coupled enzyme assay, fluorescence, artifact counterscreen | IC50, µM | actives 79% (n = 170) | AID 652145; call rule not given here
Starred values were filed as active, the others as inactive. Rule as the data show it, unless noted: active = inhibition above about 27%; inactive = the rest.

`COc1ccccc1-n1c(=O)[nH]c2c(C(N)=O)nc(C3CCCCC3)nc21` gave RecA intein inh 4, FBA Mtb inh 27*, GDH-TPI counter-1 18, Mtb UGM inh 0, Rv3671c inh 4, Mtb betalactam -2, Mtb FBA confirm active and GDH-TPI counter-2 active.
Nc1ncc(-c2ccc(F)cc2)nc1N1CCN(CCO)CC1 was read as FBA Mtb inh 47*, GDH-TPI counter-1 16, Mtb FBA confirm 123* and GDH-TPI counter-2 89*.
Screening O=C(COC(=O)c1cc2ccccc2o1)NCc1ccco1 returned FBA Mtb inh 1, GDH-TPI counter-1 7, Rv3671c inh -1 and Mtb betalactam 45.
`CCCCN1C[C@H](Cc2ccccc2)[C@@H](CC(=O)NC)C1=O` gave FBA Mtb inh 0 and GDH-TPI counter-1 0.
For Cc1oc(C)c(C(=O)Nc2ccc(CC(=O)O)cc2)c1C(=O)Nc1ccc(CC(=O)O)cc1 the results were RecA intein inh 0, FBA Mtb inh 48*, GDH-TPI counter-1 -3, Mtb UGM inh 7, Rv3671c inh 4, Mtb betalactam 1, Mtb FBA confirm 13, GDH-TPI counter-2 -5 and GDH-TPI DR >10.
`CCCCc1cc(=O)oc2cc(C)cc(OCC(=O)NCCN3CCOCC3)c12` gave RecA intein inh -4, FBA Mtb inh 51*, GDH-TPI counter-1 15, Mtb UGM inh -3, Rv3671c inh -1, Mtb betalactam 3, Mtb FBA confirm active and GDH-TPI counter-2 170*.
Nc1cc(C(=O)OCC(=O)N2CCCC2)ccc1Cl was read as RecA intein inh 5, FBA Mtb inh 16, GDH-TPI counter-1 -4, Mtb UGM inh 2, Rv3671c inh -1 and Mtb betalactam -8.
Screening CC1(C)Cc2c(C#N)c(NCC3CCCO3)nc(-c3ccco3)c2CO1 (centres undefined) returned RecA intein inh -6, FBA Mtb inh 30*, GDH-TPI counter-1 15, Mtb UGM inh 0, Rv3671c inh -1, Mtb betalactam 1, Mtb FBA confirm active and GDH-TPI counter-2 active.
For COCCCNC(=S)NCCCNc1nc2cc3c(cc2cc1C#N)OCO3 the results were RecA intein inh -111, FBA Mtb inh 72*, GDH-TPI counter-1 12, Mtb UGM inh 2, Rv3671c inh 5, Mtb betalactam 2, Mtb FBA confirm 15 and GDH-TPI counter-2 6.
Oc1ccc(CN2CCCCC2)nc1-c1ccccc1 was read as RecA intein inh -1, FBA Mtb inh 87*, GDH-TPI counter-1 3, Mtb UGM inh 0, Rv3671c inh -2, Mtb betalactam 3, Mtb FBA confirm 16, GDH-TPI counter-2 0 and GDH-TPI DR 5.3*.
Screening COc1ccc(N2CC(C(=O)NCc3nnnn3-c3ccc(C)c(C)c3)CC2=O)cc1 (centres undefined) returned RecA intein inh -2, FBA Mtb inh 1, GDH-TPI counter-1 0, Mtb UGM inh -1, Rv3671c inh -3 and Mtb betalactam 8.
`COc1ccc(-c2ccc3c(=O)cc(-c4ccsc4)oc3c2)cn1` gave FBA Mtb inh 48*, GDH-TPI counter-1 15, Mtb UGM inh 0, Rv3671c inh -39, Mtb betalactam 0, Mtb FBA confirm 10 and GDH-TPI counter-2 1.
Screening COc1ccc(/C=C(/NC(=O)c2ccccc2)C(=O)NCc2ccncc2)cc1 returned RecA intein inh 0, FBA Mtb inh 2, GDH-TPI counter-1 15, Mtb UGM inh 2, Rv3671c inh -7 and Mtb betalactam 2.
`N#CCc1nc(-c2cc3ccccc3oc2=O)cs1` gave RecA intein inh 1, FBA Mtb inh 77*, GDH-TPI counter-1 12, Mtb UGM inh 1, Rv3671c inh -8, Mtb betalactam -3, Mtb FBA confirm 197* and GDH-TPI counter-2 155*.
`Cc1ccc2[nH]c(=O)c(-c3noc(C(C)C)n3)cc2c1` gave RecA intein inh -1, FBA Mtb inh 21, GDH-TPI counter-1 10, Mtb UGM inh 0, Rv3671c inh -8 and Mtb betalactam -6.
`CCN(CC)Cc1c(O)ccc2c(=O)c(-c3ccccc3Cl)coc12` gave RecA intein inh -3, FBA Mtb inh 85*, GDH-TPI counter-1 31*, Mtb UGM inh 1, Rv3671c inh 4, Mtb betalactam 0, Mtb FBA confirm active and GDH-TPI counter-2 active.
`CCc1cc(=O)oc2c(C)c(OC(C)C(=O)NCCCn3ccnc3)ccc12` (centres undefined) gave RecA intein inh -3, FBA Mtb inh 66*, GDH-TPI counter-1 3, Mtb UGM inh 0, Rv3671c inh 2, Mtb betalactam 0, Mtb FBA confirm 77* and GDH-TPI counter-2 68*.
C=C(C)COC(=O)C1CC2OC2CC1C(=O)OCC(=C)C (centres undefined) was read as FBA Mtb inh -1 and GDH-TPI counter-1 9.
Screening O=C(CC12CC3CC(CC(C3)C1)C2)NCc1ccc(F)cc1 returned RecA intein inh 2, FBA Mtb inh 4, GDH-TPI counter-1 8, Mtb UGM inh 1 and Rv3671c inh -5.
`COc1ccc(Cn2nnnc2CN(Cc2cc3ccc(C)cc3[nH]c2=O)C2CCCC2)cc1` gave RecA intein inh 10, FBA Mtb inh 0, GDH-TPI counter-1 13, Mtb UGM inh 1, Rv3671c inh -18 and Mtb betalactam -1.
For COc1ccc(CCNC(=O)C(=O)NCC2CCCN2S(=O)(=O)c2ccccc2)cc1OC (centres undefined) the results were RecA intein inh -1, FBA Mtb inh -1, GDH-TPI counter-1 9, Mtb UGM inh 4, Rv3671c inh -8 and Mtb betalactam -9.
Cc1nc(NCCCO)c(C#N)c2c1COC(C)(C)C2 was read as RecA intein inh -1, FBA Mtb inh 74*, GDH-TPI counter-1 5, Mtb UGM inh 1, Rv3671c inh -4, Mtb betalactam 10, Mtb FBA confirm 113* and GDH-TPI counter-2 86*.
For Cc1cccn2c(=O)c3cc(C(=O)NC4CCCC4)c(=N)n(C4CCCCC4)c3nc12 the results were RecA intein inh -188, FBA Mtb inh 67*, GDH-TPI counter-1 6, Mtb UGM inh 0, Rv3671c inh 2, Mtb betalactam 9, Mtb FBA confirm 14, GDH-TPI counter-2 3 and GDH-TPI DR 0.77*.
Screening CCN(CC)C(=O)c1ccc(N)cc1 returned RecA intein inh -5, FBA Mtb inh 4, GDH-TPI counter-1 1, Mtb UGM inh 2, Rv3671c inh -5 and Mtb betalactam -1.
`COc1ccc(C(CNC(=O)CSc2ccc(Br)cc2C)N2CCOCC2)cc1` (centres undefined) gave RecA intein inh 2, FBA Mtb inh 3, GDH-TPI counter-1 -5, Mtb UGM inh 2, Rv3671c inh 7 and Mtb betalactam -9.
Screening O=C(CCCOc1ccccc1)Nc1cccc(S(=O)(=O)N2CCCCCC2)c1 returned FBA Mtb inh 2, GDH-TPI counter-1 6, Mtb UGM inh 2, Rv3671c inh -13 and Mtb betalactam -2.
